Among the data in paper PMC12820563, “FoxP3 forms a head-to-head dimer in vivo and stabilizes its multimerization on adjacent microsatellites” are binding signal values, retold here.

Over roughly 16,000 sequences, “rpm ratio (pull-down/input)” has its median near 0.5; the highest 2% begin near 5.5. This excerpt belongs to a sample that is enriched for the highest values.

This assay has as its target T1, MBP-FoxP3dN (Mus musculus, UniProt Q99JB6 188-423).
T1 sequence: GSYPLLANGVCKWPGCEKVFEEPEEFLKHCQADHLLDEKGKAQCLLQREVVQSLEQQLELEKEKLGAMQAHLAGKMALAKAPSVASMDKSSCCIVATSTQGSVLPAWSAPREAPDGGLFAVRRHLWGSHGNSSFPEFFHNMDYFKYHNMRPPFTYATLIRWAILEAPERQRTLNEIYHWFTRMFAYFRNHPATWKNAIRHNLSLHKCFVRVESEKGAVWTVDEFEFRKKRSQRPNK
Description: PD-seq (MBP pull-down with sequencing); 20 mM Tris-HCl pH 7.5, 100 mM NaCl, 1.5 mM MgCl2, 0.4 uM protein, 0.1 uM dsDNA library, 30 min, room temperature, amylose pull-down; high values mean tight binding. To be noted: protein: recombinant; tags: His6-MBP; chain copies: 2; dsDNA, one strand shown. The method, boiled down: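 Binding is reads-per-million enrichment of pull-down over input, with replicates pooled. It comes from 30 min room-temperature incubation in Tris pH 7.5 buffer with NaCl and MgCl2 of 0.4 µM His6-MBP-tagged, N-terminally truncated mouse FoxP3 or FoxP1 fragment from E. coli with 0.1 µM Klenow-filled degenerate double-stranded DNA library, followed by amylose resin capture, three washes and Illumina sequencing of the released DNA.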
Take “GATGATTGTTCTCCCAGCTGATGAATTGCTCACATCGAGTAAACAAATTTTCCTAATCTTTCTGTTCAAGCGCCATCTAC”: the binding signal is 0.686 RPM ratio (pull-down/input).
Regarding “GATGATTGTTCTCCCAGCTGATGAATTGTGCTTGTCGAGTAAACAAATTTTCCTAATCTTTCTGTTCAAGCGCCATCTAC”, the binding signal was 5.16 RPM ratio (pull-down/input).
Turning to “GATGATTGTTCTCCCAGCTGATGAATTACCCAACTCGAGTAAACAAATTTTCCTAATCTTTCTGTTCAAGCGCCATCTAC”, the binding signal was 0.253 RPM ratio (pull-down/input).
Then “GATGATTGTTCTCCCAGCTGATGAATTTTGTTGCTCGAGTAAACAAATTTTCCTAATCTTTCTGTTCAAGCGCCATCTAC”, with 5.63 RPM ratio (pull-down/input); and “GATGATTGTTCTCCCAGCTGATGAATTTGTATGGTCGAGTAAACAAATTTTCCTAATCTTTCTGTTCAAGCGCCATCTAC”, with 6.04 RPM ratio (pull-down/input).
Next, “GATGATTGTTCTCCCAGCTGATGAATTGTTCTTGTCGAGTAAACAAATTTTCCTAATCTTTCTGTTCAAGCGCCATCTAC”: 0.412 RPM ratio (pull-down/input); “GATGATTGTTCTCCCAGCTGATGAATTGCATGATTCGAGTAAACAAATTTTCCTAATCTTTCTGTTCAAGCGCCATCTAC”: 1.35 RPM ratio (pull-down/input); “GATGATTGTTCTCCCAGCTGATGAATTAGCCACTTCGAGTAAACAAATTTTCCTAATCTTTCTGTTCAAGCGCCATCTAC”: 1.09 RPM ratio (pull-down/input).
Next, “GATGATTGTTCTCCCAGCTGATGAATTCACAGCATCGAGTAAACAAATTTTCCTAATCTTTCTGTTCAAGCGCCATCTAC”: 0.801 RPM ratio (pull-down/input).
In the case of “GATGATTGTTCTCCCAGCTGATGAATTGGGGATTTCGAGTAAACAAATTTTCCTAATCTTTCTGTTCAAGCGCCATCTAC”, the binding signal is 0.404 RPM ratio (pull-down/input).
Next, “GATGATTGTTCTCCCAGCTGATGAATTCGCAAACTCGAGTAAACAAATTTTCCTAATCTTTCTGTTCAAGCGCCATCTAC”: 0.431 RPM ratio (pull-down/input).
Take “GATGATTGTTCTCCCAGCTGATGAATTACGCAACTCGAGTAAACAAATTTTCCTAATCTTTCTGTTCAAGCGCCATCTAC”: the binding signal is 6.03 RPM ratio (pull-down/input).
Next, “GATGATTGTTCTCCCAGCTGATGAATTAAGCATTTCGAGTAAACAAATTTTCCTAATCTTTCTGTTCAAGCGCCATCTAC”: 6.1 RPM ratio (pull-down/input); “GATGATTGTTCTCCCAGCTGATGAATTTGAGCACTCGAGTAAACAAATTTTCCTAATCTTTCTGTTCAAGCGCCATCTAC”: 0.481 RPM ratio (pull-down/input).
“GATGATTGTTCTCCCAGCTGATGAATTTACGCATTCGAGTAAACAAATTTTCCTAATCTTTCTGTTCAAGCGCCATCTAC”: the binding signal was 6.38 RPM ratio (pull-down/input).
As to “GATGATTGTTCTCCCAGCTGATGAATTGTAAACGTCGAGTAAACAAATTTTCCTAATCTTTCTGTTCAAGCGCCATCTAC”, the binding signal is 0.874 RPM ratio (pull-down/input).
Take “GATGATTGTTCTCCCAGCTGATGAATTTCTATACTCGAGTAAACAAATTTTCCTAATCTTTCTGTTCAAGCGCCATCTAC”: the binding signal was 0.435 RPM ratio (pull-down/input).
As for “GATGATTGTTCTCCCAGCTGATGAATTTATTACGTCGAGTAAACAAATTTTCCTAATCTTTCTGTTCAAGCGCCATCTAC”, the binding signal is 1.22 RPM ratio (pull-down/input).
Next, “GATGATTGTTCTCCCAGCTGATGAATTACCAGGCTCGAGTAAACAAATTTTCCTAATCTTTCTGTTCAAGCGCCATCTAC”: 0.357 RPM ratio (pull-down/input); “GATGATTGTTCTCCCAGCTGATGAATTTAGCAGCTCGAGTAAACAAATTTTCCTAATCTTTCTGTTCAAGCGCCATCTAC”: 1.72 RPM ratio (pull-down/input).
Consider “GATGATTGTTCTCCCAGCTGATGAATTCTGATGCTCGAGTAAACAAATTTTCCTAATCTTTCTGTTCAAGCGCCATCTAC”, for which the binding signal was 1.09 RPM ratio (pull-down/input).
Consider “GATGATTGTTCTCCCAGCTGATGAATTATGTATGTCGAGTAAACAAATTTTCCTAATCTTTCTGTTCAAGCGCCATCTAC”, for which the binding signal was 4.99 RPM ratio (pull-down/input).
Regarding “GATGATTGTTCTCCCAGCTGATGAATTTGGGTTGTCGAGTAAACAAATTTTCCTAATCTTTCTGTTCAAGCGCCATCTAC”, the binding signal was 1.1 RPM ratio (pull-down/input).
As for “GATGATTGTTCTCCCAGCTGATGAATTATTCCCATCGAGTAAACAAATTTTCCTAATCTTTCTGTTCAAGCGCCATCTAC”, the binding signal is 0.334 RPM ratio (pull-down/input).
Consider “GATGATTGTTCTCCCAGCTGATGAATTTCTTTGCTCGAGTAAACAAATTTTCCTAATCTTTCTGTTCAAGCGCCATCTAC”, for which the binding signal is 1.5 RPM ratio (pull-down/input).
Then “GATGATTGTTCTCCCAGCTGATGAATTAGGGGTTTCGAGTAAACAAATTTTCCTAATCTTTCTGTTCAAGCGCCATCTAC”, with 0.738 RPM ratio (pull-down/input); and “GATGATTGTTCTCCCAGCTGATGAATTGAGGACGTCGAGTAAACAAATTTTCCTAATCTTTCTGTTCAAGCGCCATCTAC”, with 0.248 RPM ratio (pull-down/input).
Regarding “GATGATTGTTCTCCCAGCTGATGAATTTCTCGCATCGAGTAAACAAATTTTCCTAATCTTTCTGTTCAAGCGCCATCTAC”, the binding signal was 0.861 RPM ratio (pull-down/input).
Next, “GATGATTGTTCTCCCAGCTGATGAATTCCGGCGTTCGAGTAAACAAATTTTCCTAATCTTTCTGTTCAAGCGCCATCTAC”: 1.07 RPM ratio (pull-down/input).
As to “GATGATTGTTCTCCCAGCTGATGAATTGTAATGCTCGAGTAAACAAATTTTCCTAATCTTTCTGTTCAAGCGCCATCTAC”, the binding signal is 1.07 RPM ratio (pull-down/input).
Then “GATGATTGTTCTCCCAGCTGATGAATTTTGTCGATCGAGTAAACAAATTTTCCTAATCTTTCTGTTCAAGCGCCATCTAC”, with 1.18 RPM ratio (pull-down/input).
For “GATGATTGTTCTCCCAGCTGATGAATTCTGTCATTCGAGTAAACAAATTTTCCTAATCTTTCTGTTCAAGCGCCATCTAC”, the binding signal was 4.31 RPM ratio (pull-down/input).
Turning to “GATGATTGTTCTCCCAGCTGATGAATTTGCTTACTCGAGTAAACAAATTTTCCTAATCTTTCTGTTCAAGCGCCATCTAC”, the binding signal was 6.78 RPM ratio (pull-down/input).
As to “GATGATTGTTCTCCCAGCTGATGAATTACTGCATTCGAGTAAACAAATTTTCCTAATCTTTCTGTTCAAGCGCCATCTAC”, the binding signal is 6.01 RPM ratio (pull-down/input).
